# Results published in PubChem BioAssay AID463173 (ICCB-Longwood Screening Facility, Harvard Medical School, 2010).
# Out of some 52,000 compounds screened, about 1,700 (3.3%) were called active. No stated cut-off is given here; in the data, active means survival mostly below about 52% (no sharp cut-off); inactive means mostly above about 56%. The sample as a whole holds a higher share of actives than the screen did.
# Tested on: Wild type
# Assay: growth inhibition of S. aureus wild type versus tarO mutant, primary screen, teichoic acid synthesis inhibitors, RN4220, OD600 (AID 463173)
# Conditions: S. aureus RN4220 wild type/DeltatarO growth, OD600, 18 h, hits give low values, screened at 18.75 µg/mL (by protocol)
row,SMILES,survival
1,O=C1COc2cc(S(=O)(=O)NCc3ccco3)c(Cl)cc2N1,73% (inactive)
2,CCCN(C(=O)c1c(C)oc2ncnc(N3CCOCC3)c12)c1ccc(Cl)c(Cl)c1,74% (inactive)
3,COc1cc(Cl)c(C)cc1NC(=O)CC(c1ccc(F)cc1)N1Cc2ccccc2C1=O (configuration not stated),-2% (active)
4,Cc1cc(C)cc(NC(=O)N2CCN(c3cc(-c4noc(C)n4)ccc3C)CC2)c1,76% (inactive)
5,Cc1ccccc1Nc1c(-c2cccc(Cl)c2)nc2ncccn12,83% (inactive)
6,O=C1N/C(=N\S(=O)(=O)Cc2ccccc2)S/C1=C\c1ccco1,106% (inactive)
7,Cc1cc(N(C)Cc2ccccc2)n2nc(-c3ccc(C(C)(C)C)cc3)nc2n1,77% (inactive)
8,Cc1ccccc1-c1ccnc2c(-c3ccc(F)cc3)c(C)nn12,-13% (active)
9,CCOC(=O)c1[nH]c(C)c(CCC(=O)NCc2cccc(C)c2)c1C,105% (inactive)
10,COC(=O)c1c(NC(=O)c2cc3nc(-c4ccc(Br)cc4)cc(C(F)(F)F)n3n2)sc2c1CCCC2,82% (inactive)
11,Cc1cc2c(cc1C)-n1c(-c3ccccc3)c3c(=O)n(C)c(=O)n(C)c3c1C(c1ccco1)N2 (configuration not stated),88% (inactive)
12,CCOc1ccc(C(=O)N2CCC(c3ccncc3)CC2)cc1,78% (inactive)
13,COCCN(Cc1ccc(C)c(Br)c1)S(=O)(=O)c1ccc2[nH]c(=O)ccc2c1,-3% (active)
14,O=S(=O)(Nc1cccc(-c2ccc(N3CCCCC3)nn2)c1)c1cccc(F)c1,119% (inactive)
15,Cc1nc(SCc2ccccc2Cl)c(C#N)c(C)c1C,-2% (active)
16,Cc1ccc(Cc2c(C)nc3c(-c4ccccc4)c(C)[nH]n3c2=O)cc1,-11% (active)
17,O=[N+]([O-])c1cc(-c2nc(-c3ccccn3)no2)ccc1NCc1ccccc1,73% (inactive)
18,COc1ccc(S(=O)(=O)N(Cc2ccccc2)Cc2nc3ccccc3c(=O)[nH]2)cc1,113% (inactive)
19,CCOc1ccc(CNC(=O)CCn2c(=O)c3cccn3c3cccnc32)cc1,93% (inactive)

row,SMILES,survival
1,Cc1ccc(C(=O)Nc2ccc(-c3nc4ccccc4s3)c(O)c2)c(C)c1,91% (inactive)
2,O=C(Nc1ccc(Br)cc1)c1ccc(F)c(S(=O)(=O)NC2CCCCCC2)c1,56% (inactive)
3,N#Cc1c(Nc2cccc(F)c2)sc(C(=O)c2ccc(Cl)cc2)c1N,101% (inactive)
4,CC1CCN(c2nc3ccc(C(=O)N4CCN(c5ccccc5)CC4)cc3s2)CC1,64% (inactive)
5,CCN(C(=O)c1cn(-c2ccc(OC)cc2)c(=O)c2ccccc12)c1cccc(Cl)c1,119% (inactive)
6,CCOC(=O)C1CCN(c2cc(C)nc3c(-c4ccccc4OC)c(C)nn23)CC1,82% (inactive)
7,COc1ccccc1CNC(=O)C1CCN(S(=O)(=O)c2cn(C)cn2)CC1,-3% (active)
8,CCOc1ccc(NC2SC(=O)N(Cc3ccccc3)C2=O)cc1 (configuration not stated),72% (inactive)
9,CCc1ccc(Cn2c(CNS(=O)(=O)c3ccc([N+](=O)[O-])cc3)nc3cccnc32)cc1,0% (active)
10,Cc1ccccc1Nc1c(-c2ccc(Cl)s2)nc2cccc(C)n12,80% (inactive)
11,CCCCC1CCC(CCCC(C)CCC(=O)O)CC1 (configuration not stated),-5% (active)
12,COc1cccc(N2CCN(C(=O)CN3CCSc4ccc(S(=O)(=O)N(C)C)cc43)CC2)c1,72% (inactive)
13,COc1ccc(Cc2nnc(C(=O)NCCCN3CCN(c4ccccc4F)CC3)o2)cc1OC,87% (inactive)
14,COc1cc(CNC(=O)c2cnc3c(-c4cccc(C)c4)c(C)nn3c2C)cc(OC)c1OC,74% (inactive)
15,Oc1c(C(c2ccc(Cl)cc2)N2CCC3(CC2)OCCO3)sc2nc(-c3ccco3)nn12 (configuration not stated),0% (active)
16,Cc1ccc(-c2cc(C(=O)NCc3ccccc3)c3c(-c4ccc(C)cc4)[nH]nc3n2)cc1,75% (inactive)
17,COc1ccc(Cn2c(=O)sc3ccccc32)cc1,111% (inactive)
18,Cc1cc(C)cc(NC(=O)C(C)N2Cc3ccccc3C2=O)c1 (configuration not stated),63% (inactive)
19,CCCCN(CC)CCCNC(=O)c1c(C)oc2ncnc(N3CCOCC3)c12,14% (active)

row,SMILES,survival
1,Cn1c(SCCC(=O)O)nnc1-c1ccncc1,105% (inactive)
2,Cc1ccc(C)c(CSc2c(C(C)C)cnc3c2c(=O)n(C)c(=O)n3C)c1,126% (inactive)
3,CC(C)Cn1c(=O)c2sccc2n2c(CCCC(=O)NCC(C)c3ccccc3)nnc12 (configuration not stated),96% (inactive)
4,Cc1ccc(Cn2c(CNS(=O)(=O)c3ccc(F)c(Cl)c3)nc3cccnc32)cc1,134% (inactive)
5,N#Cc1c(-n2ncnc2-c2ccccc2Cl)sc2c1CCCCC2,38% (inactive)
6,COc1ccc(C)cc1NS(=O)(=O)c1c(C(=O)N2CCC(C)CC2)c(C)n(C)c1C,85% (inactive)
7,O=C(CSc1n[nH]c(-c2ccc(F)cc2)n1)NCCc1ccccc1,120% (inactive)
8,CC(C)NC(=O)CSc1nc2ccccc2nc1N1CCCCC1,-28% (active)
9,CCc1ccc(NC(=O)[C@H](CSCc2ccccc2)N2Cc3ccccc3C2=O)cc1,79% (inactive)
10,O=C(CCn1cnc2ccccc2c1=O)NCc1ccccc1Cl,98% (inactive)
11,Cc1ccc(CN2CCC(CNC(=O)Nc3ccc(C)c(C)c3)C2)cc1 (configuration not stated),94% (inactive)
12,CCn1c(Cc2ccccc2)nnc1SCC(=O)N(C)C1CCCCC1,108% (inactive)
13,COc1ccccc1Cn1cc(C(=O)c2ccc(C)cc2)c(=O)c2cc(F)cc(F)c21,81% (inactive)
14,CCCCOc1cccc(C2c3c(oc4ccccc4c3=O)C(=O)N2c2ccccn2)c1 (configuration not stated),68% (inactive)
15,CCCCN(C)C(=O)Cn1ncc2c([nH]c3ccc(C)cc32)c1=O,81% (inactive)
16,COc1ccc(Br)cc1C(=O)Nc1cccc2ccc(C)nc12,63% (inactive)
17,COCCn1c(=S)[nH]c2ccccc2c1=O,105% (inactive)
18,COc1ccc(-c2cc(C(F)(F)F)nc(SCC(=O)N3CCC(C)CC3)n2)cc1,55% (inactive)
19,Cc1c(Cl)cccc1NC(=O)Cn1cnc2nc3c(cc2c1=O)CCCC3,131% (inactive)
